Measurements: the supplement of paper PMC3545927
The list shows a part of the results. The true hit rate is not given.

Target: furin, P09958
Assay: furin cleavage Z-score vs untreated control; higher = more cleavage, active = 3.5 or more, inactive = 1 or less, 8 variable residues between constant flanks
In short: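 Read counts from sequencing released DNA gave abundance for each bead-bound 8-mer peptide–cDNA fusion cut by purified furin over 7.5, 15 or 30 min. The cleavage Z-score compares log counts with furin-free reactions after lowess adjustment and median absolute deviation scaling.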
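Also: purified furin at 1:10 enzyme:substrate in 50 mM HEPES pH 7.5.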

furin, P09958, sequence (P09958 whole entry): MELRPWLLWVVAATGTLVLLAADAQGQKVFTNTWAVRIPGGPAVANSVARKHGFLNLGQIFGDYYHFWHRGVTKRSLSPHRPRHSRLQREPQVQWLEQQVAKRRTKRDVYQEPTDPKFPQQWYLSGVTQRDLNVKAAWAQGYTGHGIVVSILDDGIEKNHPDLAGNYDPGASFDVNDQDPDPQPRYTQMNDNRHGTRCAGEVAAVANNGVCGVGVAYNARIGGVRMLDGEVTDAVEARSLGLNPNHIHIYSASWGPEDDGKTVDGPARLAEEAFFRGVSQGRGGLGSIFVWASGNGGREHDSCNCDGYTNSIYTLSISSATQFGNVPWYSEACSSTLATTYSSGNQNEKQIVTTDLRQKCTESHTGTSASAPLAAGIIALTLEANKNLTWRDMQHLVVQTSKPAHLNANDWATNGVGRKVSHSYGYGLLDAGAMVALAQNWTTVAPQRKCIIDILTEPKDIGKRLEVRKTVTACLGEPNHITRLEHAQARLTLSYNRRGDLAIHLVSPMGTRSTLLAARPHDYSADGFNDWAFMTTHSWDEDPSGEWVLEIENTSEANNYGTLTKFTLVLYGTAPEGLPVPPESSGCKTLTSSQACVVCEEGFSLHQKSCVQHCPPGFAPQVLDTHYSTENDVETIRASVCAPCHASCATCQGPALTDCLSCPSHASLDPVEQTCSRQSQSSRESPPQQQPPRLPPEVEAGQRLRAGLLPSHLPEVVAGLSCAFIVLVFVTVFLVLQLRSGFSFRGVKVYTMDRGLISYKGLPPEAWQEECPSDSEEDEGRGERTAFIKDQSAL

Sequence	furin cleavage Z-score (7.5 min)	furin cleavage Z-score (15 min)	furin cleavage Z-score (30 min)
CAPLLREEVSAGNASASA [HC1230]	0.0348 (inactive)	-0.15 (inactive)	-1.63 (inactive)
CATTPCSQSWAGNASASA [HC1902]	-0.685 (inactive)	-1.5 (inactive)	-0.222 (inactive)
CATTGCSGSWAGNASASA [HC1876]	-1.5 (inactive)	-0.493 (inactive)	0.42 (inactive)
CASPSGQKRSAGNASASA [FS-723]	0.144 (inactive)	0.828 (inactive)	0.312 (inactive)
CAHFSRQKRSAGNASASA [FS-535]	8.68 (active)	10.7 (active)	8.57 (active)
CAKDSRQKRSAGNASASA [FS-670]	10.3 (active)	10.5 (active)	7.97 (active)
CAQPSRQKRSAGNASASA [FS-480]	11.2 (active)	11.3 (active)	7.7 (active)
CAVVCCRMSYAGNASASA [HC110]	0.397 (inactive)	0.763 (inactive)	0.409 (inactive)
CAVVCCSMSHAGNASASA [HC2095]	-0.191 (inactive)	0.171 (inactive)	0.0466 (inactive)
CAARLVVLATAGNASASA [HC831]	-1.24 (inactive)	-1.13 (inactive)	-0.8 (inactive)
CARHHRGRGGAGNASASA [FS-2022]	-0.128 (inactive)	0.955 (inactive)	-0.479 (inactive)
CAMASRFPRAAGNASASA [FS-690]	11.5 (active)	11.7 (active)	9.44 (active)
CARHHRFPRAAGNASASA [FS-1063]	12.2 (active)	10.7 (active)	8.91 (active)
CAKSKKTPMGAGNASASA [HC1475]	1.44	0.854 (inactive)	-0.61 (inactive)
CAEVVTSTWRAGNASASA [HC2253]	0.989 (inactive)	0.48 (inactive)	1.66
CATTPASGSWAGNASASA [HC41]	-0.916 (inactive)	-1.61 (inactive)	-1.23 (inactive)
CADDMEECSQAGNASASA [HC1811]	0.222 (inactive)	-0.945 (inactive)	-0.707 (inactive)
CARRRRQAERAGNASASA [FS-2793]	10.1 (active)	11.9 (active)	8.27 (active)
CARRRRDATRAGNASASA [FS-1970]	13.2 (active)	14.6 (active)	10 (active)
CARRRRKKARAGNASASA [FS-2790]	1.33	1.06	0.0674 (inactive)
CANAVAYYRGAGNASASA [HC867]	-0.298 (inactive)	0.148 (inactive)	1.73
CARRRKSLKTAGNASASA [FS-2783]	0.0718 (inactive)	1.16	2.47
CARVRRNKRSAGNASASA [FS-1275]	11.3 (active)	10.9 (active)	9.58 (active)
CAKRERNKRSAGNASASA [FS-1637]	12.5 (active)	14.4 (active)	10.7 (active)
CARVRRNAKKAGNASASA [FS-1978]	6.72 (active)	5.97 (active)	7.62 (active)
CARVRKSKGKAGNASASA [FS-1802]	0.157 (inactive)	-1.05 (inactive)	0.116 (inactive)

Sequence	furin cleavage Z-score (7.5 min)	furin cleavage Z-score (15 min)	furin cleavage Z-score (30 min)
CAGPVRLKKKAGNASASA [FS-1527]	-0.8 (inactive)	-1.68 (inactive)	-0.907 (inactive)
CARVRKSLKKAGNASASA [FS-2534]	0.916 (inactive)	3.69 (active)	5.83 (active)
CADSVIDCNTAGNASASA [HC885]	0.968 (inactive)	0.824 (inactive)	1.02
CAASGVLTTSAGNASASA [HC1511]	-1.03 (inactive)	-0.000581 (inactive)	-0.909 (inactive)
CAMEECSQHYAGNASASA [HC1769]	0.65 (inactive)	1.28	2.12
CAGVPPLRAWAGNASASA [HC1617]	0.794 (inactive)	0.986 (inactive)	0.446 (inactive)
CARKPRPLDPAGNASASA [FS-2563]	1.12	0.612 (inactive)	0.941 (inactive)
CAQPEYDLELAGNASASA [HC1548]	1.74	0.744 (inactive)	0.874 (inactive)
CARKSRDMEIAGNASASA [FS-2980]	0.641 (inactive)	-0.334 (inactive)	1.3
CARKPRDLELAGNASASA [FS-2038]	8.14 (active)	11 (active)	10.9 (active)
CAVTPIDTTIAGNASASA [HC1436]	-0.162 (inactive)	-2.25 (inactive)	-0.263 (inactive)
CARKPRDYTIAGNASASA [FS-2695]	0.48 (inactive)	0.851 (inactive)	3.93 (active)
CAAAVTSPLTAGNASASA [HC1058]	0.302 (inactive)	-1.38 (inactive)	-0.302 (inactive)
CARNSTGLYHAGNASASA [HC258]	0.587 (inactive)	-0.804 (inactive)	-0.846 (inactive)
CATTALVMAQAGNASASA [HC325]	0.431 (inactive)	-0.525 (inactive)	-0.108 (inactive)
CAMETCSQHLAGNASASA [HC1718]	-0.505 (inactive)	1.16	2.25
CARLRKDQLKAGNASASA [FS-2432]	-0.25 (inactive)	0.106 (inactive)	1.29
CARLKRSRLKAGNASASA [FS-1741]	3.6 (active)	6.18 (active)	7.33 (active)
CARLKREIEKAGNASASA [FS-2431]	9.68 (active)	9.27 (active)	9.19 (active)
CARLRRPIGKAGNASASA [FS-3160]	-0.962 (inactive)	-0.579 (inactive)	-1.27 (inactive)
CARLGRSIDDAGNASASA [FS-2275]	5.11 (active)	6.98 (active)	5.82 (active)
CARLGRIVDRAGNASASA [FS-1737]	-0.217 (inactive)	-0.37 (inactive)	0.14 (inactive)
CARLKRNQEKAGNASASA [FS-2707]	-0.221 (inactive)	0.44 (inactive)	1.38
CARLKRYHSQAGNASASA [FS-2156]	1.21	-0.314 (inactive)	1.6
CARLKRNIGYAGNASASA [FS-1962]	4.52 (active)	7.71 (active)	8.24 (active)
